Assay results published in PubChem BioAssay AID588719 (Southern Research Specialized Biocontainment Screening …, 2011).
Among all 1,500 compounds or so, about 920 (61%) were called active. No rule for the calls is given here. The set was probably picked from earlier hits. The list shows a part of the results. Entries with a potency or affinity are not part of this list.

Assay: Vero 76 cell cytotoxicity, dose response, cytotoxicity control for VEEV inhibitor project (AID 588719)
Conditions: Vero 76 cells viability, cytotoxicity counter-screen; series mostly up to 25 µM

Row | SMILES | outcome
1 | CCCNC(=O)N1CCN(c2nc(C(C)C)c3c(c2C#N)CC(C)(C)OC3)CC1 | inactive
2 | Cc1ccccc1NC(=S)/C(=C(\[O-])c1ccc(C)c([N+](=O)[O-])c1)[n+]1ccccc1 | inactive
3 | O=C(Nc1ccccc1)c1cccc(Cn2cc(C(F)(F)F)ccc2=O)c1 | inactive
4 | Cc1cc(C(=O)NC2CCCc3c2cnn3-c2cccc(C)c2C)no1 (stereo unspecified) | inactive
5 | CCOC(=O)C1C(=O)C(=O)N(C2CCCCC2)C1C(=O)OCC (stereo unspecified) | inactive
6 | C/C(N)=C(/C#N)C(=O)COC(=O)c1cc(C)n(-c2ccc(F)cc2)c1C | inactive
7 | CN(C(=O)CCN1C(=O)/C(=C/c2ccccc2F)SC1=S)C1CCS(=O)(=O)C1 (stereo unspecified) | inactive
8 | Cc1cccc(C)c1OCC(=O)N(Cc1cccs1)C1CCS(=O)(=O)C1 (stereo unspecified) | inactive
9 | CCCn1c(SCC(=O)N(C)C2CCS(=O)(=O)C2)nc2sc3c(c2c1=O)CCC3 (stereo unspecified) | inactive
10 | O=C(Cn1c(=O)sc2ccccc21)Nc1nc2c(s1)CCCC2 | inactive
11 | NC(=O)CC(NC(=O)Cc1ccc(Br)cc1)c1ccc(N2CCC(Cc3ccccc3)CC2)c([N+](=O)[O-])c1 (stereo unspecified) | inactive
12 | CCCCCCCCCC(=O)N[C@@H]1c2cc(OC)c(OC)cc2C[C@H]1OCc1ccccc1 | inactive
13 | COc1ccccc1C(CNC(=O)CNC(=O)c1ccc(Cl)c(Cl)c1)N1CCCC1 (stereo unspecified) | inactive
14 | CN(C)CCCN(C(=O)c1cc(-c2cccs2)nc2ccccc12)c1nc2ccc(F)cc2s1 | inactive
15 | COc1ccc(/C=N/NC(=O)c2cc[n+]([O-])cc2)cc1OC | inactive
16 | CCCn1nc(NC(=O)c2cccs2)c2cc3cccc(C)c3nc21 | inactive
17 | C/C(=N\NC(=O)c1ccc(N/N=C(\C)c2ccc(O)cc2)cc1)c1ccc(O)cc1 | inactive
18 | C/C(=N/OCO/N=C(/C)c1ccc(F)cc1)c1ccc(F)cc1 | inactive
19 | Cc1ccc(S(=O)(=O)C2(C(=O)NCc3ccccc3Cl)CC2)cc1 | inactive

Row | SMILES | outcome
20 | Cc1ccccc1CN(C)C(C)C(=O)Nc1ccccc1F (stereo unspecified) | inactive
21 | Cc1ccccc1NC(=NCCCN1CC1)Nc1ccccc1C | inactive
22 | O=C1C2CCCN2C(c2cccs2)N1c1ccc(Cl)cc1 (stereo unspecified) | inactive
23 | C[C@@H]1CN([C@H](C)CO)C(=O)CCCn2nncc2CO[C@H]1CN(C)C(=O)C1CC1 | inactive
24 | CC(C)[N+]1=C2C=CC=CC=C2SC12C([N+](=O)[O-])=CC(=[N+]([O-])[O-])C=C2[N+](=O)[O-] (stereo unspecified) | inactive
25 | O=C(Nc1csc([N+](=O)[O-])c1)Nc1ccccc1Cl | inactive
26 | CCC(=O)N1CCN(c2ccc(Cl)cc2NC(=O)c2cccc([N+](=O)[O-])c2)CC1 | inactive
27 | Cc1ccc(CS(=O)Cc2ccc(C(=O)N3CCN(c4cccc(C)c4C)CC3)o2)cc1 (stereo unspecified) | inactive
28 | COc1ccc(Cl)cc1C=CC=Nc1ccc(S(N)(=O)=O)cc1 | inactive
29 | N#Cc1cccc(NC(=O)CSc2n[nH]c(=O)[nH]c2=O)c1 | inactive
30 | Cc1ccc(CN2CCCC(C(=O)c3ccc4c(c3)OCO4)C2)cc1C (stereo unspecified) | inactive
31 | O=[N+]([O-])c1cccc(C([O-])=C(C(=S)Nc2cccc3ccccc23)[n+]2ccccc2)c1 | inactive
32 | COc1ccc(N2CCCC2)c(NC(=O)c2ccc([N+](=O)[O-])o2)c1 | inactive
33 | O=[N+]([O-])c1cccc(/C([O-])=C(/C(=S)Nc2cccc3ccccc23)[n+]2ccccc2)c1 | inactive
34 | Cc1nc(N)[nH]c(=O)c1CCCNc1ccc([N+](=O)[O-])cc1 | inactive
35 | C=CCNCCCCOc1ccc(OCc2ccccc2)cc1 | inactive
36 | CCn1c(=O)c([N+](=O)[O-])c(NCc2ccc3c(c2)OCO3)c2ccccc21 | inactive
37 | Cc1ccc(Nc2nc(=O)c3cccnc3s2)c(Br)c1 | inactive
38 | CCN1C/C(=C\c2cc(OC)c(OC)c(OC)c2)C2=NN(c3ccccc3)C(c3cc(OC)c(OC)c(OC)c3)C2C1 (stereo unspecified) | inactive

Row | SMILES | outcome
39 | CC(C)CN1C(=O)/C(=C(/C#N)C(=O)NC2CCCCC2)c2ccccc21 | inactive
40 | Cc1ccc(SCCC(=O)Nc2nccs2)cc1 | inactive
41 | COc1ccc(C(=O)NC2CCCc3c2cnn3-c2cccc(C)c2C)o1 (stereo unspecified) | inactive
42 | Cn1c(CCN2CCCCC2)nc2cc(NC(=O)COc3ccc([N+](=O)[O-])cc3)ccc21 | inactive
43 | COc1ccc(Cl)cc1S(=O)(=O)N1CCN(C(=O)c2n[nH]c(=O)c3ccccc23)CC1 | inactive
44 | O=c1oc(C2(O)CCCCC2)cc2ccc(-c3ccc4[nH]ccc4c3)cc12 | inactive
45 | O=C(C=Cc1cccc(Cl)c1)c1ccccc1 | inactive
46 | Cc1cc(NC(=O)C(C)SCC(=O)N(Cc2ccccc2)c2ccccc2)no1 (stereo unspecified) | inactive
47 | Cc1cc(NC(=O)COC(=O)c2cc(S(=O)(=O)N(C)c3ccccc3)ccc2Cl)no1 | inactive
48 | O=C(O)c1cc(-c2ccc3ccccc3c2)nc2ccc(F)cc12 | inactive
49 | Cc1nc(N)ncc1Sc1ccccc1 | inactive
50 | O=C(CSc1nc2ccc(Cl)cc2[nH]1)c1cccs1 | inactive
51 | O=C(/C=C/c1ccnc2ccccc12)c1cccs1 | inactive
52 | COc1cccc(N2CCN(c3ccc(S(=O)(=O)N4CCN(C)CC4)cc3[N+](=O)[O-])CC2)c1 | inactive
53 | CN1CCN(c2ccc(CNS(=O)(=O)c3ccccc3)cc2)CC1 | inactive
54 | COc1ccc(N2CCN(CCCn3c(=S)[nH]c4ncccc4c3=O)CC2)cc1 | inactive
55 | C#CCSc1nc(=O)c2cccnc2n1-c1ccc(C)cc1 | inactive
56 | CCN(CC)CC(=O)Nc1ccc(/C(C)=N/NC2=NCCN2)cc1 | inactive
